TRPML1 ag = qHTS for Agonists of the Human Mucolipin Transient Receptor Potential 1 (TRPML1); TRPML1-expressing cells, Ca2+ dye fluorescence, FDSS; activation, % (test concentration not listed); 0.12% of 410,000 active; in the data active = activation above about 50%; inconclusive = mostly about 30% to 49%; note: 0% is about no effect
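In this qHTS format, compounds were pin-transferred onto Ca8-dye-loaded TRPML1-DL cells induced with Tet overnight, and intracellular Ca2+ fluorescence was recorded kinetically for 110 s after a 10 s baseline. A subsequent 4uM final 54-4 (EC80) addition followed by a second 110 s read served as the antagonist phase.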
GLP1R cytotox = qHTS of GLP-1 Receptor Inverse Agonists: Cytotox Screen; HEK293 cAMP-luciferase reporter cells, luminescence, 24 h; Potency, µM (series often up to 38.3 µM), for inactives: top-dose activity change, negative = inhibition, usual class: inhibitors; 0.13% of 410,000 active; AID 624418, 2012;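 note: loss of luciferase light is scored as toxicity; potency is the fitted concentration of half-maximal effect; % is set by controls: 0 for no effect and ±100 for the full control effect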
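Cells in DMEM/10% Nu serum/1% pen-strep, 1536-well format. Pre-incubated 12 h, dosed with 23 nL compound, incubated a further 24 h. Luciferase detection, 12 min at room temp, luminescence.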
TRHR ag = qHTS for Small Molecule Agonists and Allosteric Enhancers of Human TRH Receptor: Primary Screen for Agonists. activation, % at 2 µM. TRHR cells, calcium flux fluo-8, FDSS agonist mode. 0.18% of 360,000 active. AID 493084, 2011. Thyrotropin-releasing hormone receptor (Homo sapiens), P34981; in the data active = activation above about 30%; note: 0% is about no effect
Target sequence (P34981 whole entry, looked up): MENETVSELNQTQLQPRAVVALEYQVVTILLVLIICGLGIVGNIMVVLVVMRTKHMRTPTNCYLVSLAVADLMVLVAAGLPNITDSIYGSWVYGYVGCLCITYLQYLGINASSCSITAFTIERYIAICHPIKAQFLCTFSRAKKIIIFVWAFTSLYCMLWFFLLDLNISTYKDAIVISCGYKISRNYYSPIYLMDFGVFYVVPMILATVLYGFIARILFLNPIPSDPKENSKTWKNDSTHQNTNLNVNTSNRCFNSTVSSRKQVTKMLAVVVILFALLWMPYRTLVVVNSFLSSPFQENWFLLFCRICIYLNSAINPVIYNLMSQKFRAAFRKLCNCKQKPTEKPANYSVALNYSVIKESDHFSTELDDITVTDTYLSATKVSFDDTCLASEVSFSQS
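Fluo-8-loaded TRHR cells; 10 s baseline, compound added, kinetic Ca2+ fluorescence read 1/s, agonist mode.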
PTHR1 agonist = qHTS for PTHR1 Agonists: Primary Screen | Potency, µM (highest dose often 115 µM), inactives show top-dose activation, actives largely listed as activators | 0.075% of 410,000 active | HEK293 GP2 PTHR1 cells, GloSensor cAMP luminescence, 1 h; note: potency is the fitted concentration of half-maximal effect; nearly all actives have a fitted effect of over 55% in size
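HEK-293-derived GP2 cells expressing PTHR1 and a GloSensor cAMP reporter, 3,000/well, plated overnight, given luciferin plus IBMX (each 0.5 mM as added) for 1 h at 37 °C, then compound for 1 h at 37 °C. Luminescence was read after 15 min at room temperature.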
TRHR PAM = qHTS for Small Molecule Agonists and Allosteric Enhancers of Human TRH Receptor: Primary Screen for Enhancers | 0.66% of 360,000 active | TRHR cells, fluo-8 calcium fluorescence, EC20 TRH enhancement | enhancement, % at 2 µM; in the data active = enhancement above about 30%; note: 0% is about no effect
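TRHR-expressing cells loaded with fluo-8 calcium dye were read kinetically (ex 480/em 530) during compound addition, then stimulated with an EC20 of TRH (10 nM final). Enhancement of the Gq-mediated intracellular calcium response was scored.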
TRPML1 inh = qHTS for Inhibitors of the Human Mucolipin Transient Receptor Potential 1 (TRPML1) | TRPML1-inducible cells, Ca2+ dye fluorescence, FDSS; active compounds read low; inhibition of EC80 agonist-evoked calcium signal | activity change, negative = inhibition, % (test concentration not listed) | 0.02% of 390,000 active | AID 624415, 2012; in the data active = activity change below about -50%; inconclusive = between about -30% and that limit;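 note: stimulus is agonist 54-4 at its EC80 concentration; % is set by controls: 0 for no effect and ±100 for the full control effect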
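Tet-induced TRPML1-DL cells loaded with Ca8 no-wash calcium dye were read kinetically on FDSS. Compound addition was followed by EC80 agonist 54-4 (4 uM final); inhibition was read over 110 s.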
The depositor's hits bear a star; i = inactive; ? = inconclusive; / = no result shown; ! = a repeat was not active; [ ] = remark or other dose. A selection: hits, their analogues and other compounds. The true share with any hit is near 0.93%. Unless noted, calls come from the whole dose curve; as a rule, active = well fitted curve in the direction sought with a large enough effect; inconclusive = small, poorly fitted or top-dose-only effect, or another doubt; inactive = no such curve, though single readings can be large; an effect the other way counts as inactive or inconclusive.

SMILES	TRPML1 ag	GLP1R cytotox	TRHR ag	PTHR1 agonist	TRHR PAM	TRPML1 inh
Cc1ccc2oc(-c3ccc(NC(=O)COc4ccccc4)cc3O)nc2c1	-0.3	/	/	/	/	/
Cc1cc2c(s1)c1cnn(Cc3ccc(F)c(Cl)c3)c(=O)c1n2C	/	/	-0.4	/	0.3	/
CCCCN(C)CCNC(=O)Cn1ncc2c3ccccc3n(CCC)c2c1=O	0.8	?	0.3	-17.7%	31.2*	9.2
COc1cc(Nc2nc3ccccc3nc2NS(=O)(=O)c2ccc([N+](=O)[O-])cc2)cc(OC)c1OC	118.9*	?	0.3	-78.6%	5.4	?
Cc1ccc(S(=O)(=O)NCC(=O)OCc2csc(-c3ccccc3)n2)cc1	1.1	8.4%	-0.9	-14.4%	33.1*	-9.8
CC[N+](C)(C)c1ccc(/C=C/c2ccncc2)cc1	7.0	/	/	/	/	/
O=C(NCCc1csc2nc(-c3ccccc3F)nn12)c1ccccc1C(F)(F)F	1.8	-17.5%	-0.4	9.2%	0.9	-11.8
COC(=O)c1ccc(Cn2nnc3c(=O)[nH]c(C4CCCN(S(=O)(=O)c5ccccc5Cl)C4)nc32)cc1 (centres undefined)	-0.8	-1.3%	0.8	-2.8%	30.3*!	-0.2
Cc1cccc(OCC(=O)Nc2ccc(-c3nc4ccccc4o3)cc2)c1C	1.0	0.0%	2.6	-7.2%	30.8*	7.4
Oc1cc2cc(-c3csc(-c4ccc(F)cc4)n3)ccc2[nH]1	-1.0	/	/	/	/	/
CCCN(CC1CC1)C(=S)NC(=O)c1cc(Br)ccc1Cl	1.4	3.16µM*	0.0	-42.0%	15.9	2.8
CCc1cccc(NC(=O)COC(=O)c2ccccc2OCc2ccccc2Br)c1	2.6	/	/	/	/	/
C1NNCC12CNNC2	-0.5	/	/	/	/	/
C=CC(=O)N1C/C(=C/c2ccccc2)C(=O)/C(=C\c2ccccc2)C1	0.5	?	/	-47.1%	/	45.1
COC(=O)c1ccccc1NC(=O)COC(=O)c1ccccc1N=Nc1ccc(N(C)C)cc1	-0.1	4.8%	-1.5	-25.0%	5.6	-14.8
COc1ccc(NS(=O)(=O)c2cc(NC(=O)c3cc(=O)c4ccccc4o3)ccc2OC)cc1	-0.5	10.3%	-0.4	-2.7%	33.7*	6.8
N#Cc1nc(Nc2ccc(F)cc2)nc(NC2CCCC2)n1	/	/	-0.9	/	4.1	/
CCOc1ccc(C=Nc2ccc(/C=C/c3ccnc4ccccc34)cc2)cc1OCC	9.9	/	/	/	/	/
Cc1ccc(O/C=C2/Nn3c(nnc3-c3cc(-c4ccccc4)n[nH]3)S2)cc1	0.1	/	/	/	/	/
CCN(Cc1cccs1)C(=O)CN1C(=O)NC(c2ccccc2)(c2ccccc2)C1=O	1.1	2.7%	0.6	-11.5%	35.5*	-0.8
COc1cc(/C=C(\C#N)c2nc3c(s2)CCCC3)ccc1O	/	/	39.6*	/	4.1	/
COC(=O)COc1ccc(NS(=O)(=O)c2cccc([N+](=O)[O-])c2)cc1	-0.1	10.5%	0.0	-25.5%	-4.9	5.3
CCc1ccc(NC(=O)COC(=O)c2ccccc2OCC(=O)N(C)C)cc1	-0.8	/	/	/	/	/
O=C(Nc1cccc(F)c1)Nc1ccc2c(c1)CCC2	0.3	-4.0%	1.4	-16.7%	4.9	44.1
O=C(COC(=O)c1cnccn1)c1ccc(C2CCCCC2)cc1	1.0	15.5%	-0.8	0.0%	33.6*	16.1
SMILES	TRPML1 ag	GLP1R cytotox	TRHR ag	PTHR1 agonist	TRHR PAM	TRPML1 inh
CC(C)(C)n1ncc2c(=O)n(Cc3cccc(C(F)(F)F)c3Cl)cnc21	2.3	/	/	/	/	2.2
COc1ccc(/C=N/NC(=O)CNc2n[nH]c(=O)[nH]c2=O)cc1OC	-0.2	30.8%	-0.6	i	33.9*	-5.1
COc1cc(OC)c(NC(=O)C2CCCN(c3ncnc4c3nc3n4CCCCC3)C2)cc1Cl (centres undefined)	0.6	4.3%	-0.7	i	33.1*	-11.0
COc1cccc(C2C=C(c3ccc(Br)s3)Nc3ncnn32)c1OC (centres undefined)	1.7	493.7%	32.8*	i	0.3	5.7
CC(=O)Nc1nonc1NC(=O)CSC1=NCCS1	0.1	-5.7%	0.2	-5.3%[57.5 µM]	31.4*	-5.7
O=C(O)c1ccc(-n2c(/C=C\c3ccc(O)cc3)nc3ccccc3c2=O)cc1	4.1	6.2%	2.1	20.1%	12.0	53.6
O=C1CCC(=O)c2ccc3c4c(ccc1c24)CC3	-1.1	45.3%	/	-13.1%	/	-5.0
CC1(C)CCN2CCC(C)(C)c3c(O)ccc1c32	?	?	34.4*	-1.2%	1.6	-4.9
Cc1ccc(S(=O)(=O)Oc2ccc(/C=C3/C(=N)N4C(=NC3=O)SN=C4S(C)(=O)=O)cc2)cc1	0.9	5.2%	-0.5	-14.1%	6.1	10.9
COc1cc(C2CC(=O)Oc3c2c(=O)[nH]c2ccccc32)cc(OC)c1OC (centres undefined)	1.7	1.2%	-0.3	-24.1%	30.6*	-2.0
Cc1cc(C)cc(NC(=O)Cc2csc(COc3cccc(C)c3)n2)c1	1.5	15.6%	-0.3	i	37.5*	0.5
COc1cccc(C(=O)NCCc2csc3nc(-c4ccccc4F)nn23)c1OC	1.3	-20.0%	-0.1	-67.2%	35.1*	-0.3
Cc1ccc(-n2cnnn2)c2cccnc12	0.7	-5.5%	0.3	-6.5%[57.5 µM]	5.7	-6.8
CCCCN(C(=O)c1ccc(S(=O)(=O)N(C)C)cc1)c1nc2ccccc2s1	2.5	-10.9%	0.1	-2.9%	-0.8	-8.6
CCOC(=O)c1c(NC(=O)c2ccccc2Cl)sc2c1CCCC2	2.0	16.0%	1.9	i	2.2	9.0
O=C(NC(=S)N1CCN(c2ccc(Cl)cc2[N+](=O)[O-])CC1)c1ccco1	0.1	?	-0.6	-1.3%	3.4	-2.1
CCOc1ccccc1NC(=O)c1cc2ccc3cccnc3c2[nH]1	5.2	7.3%	-1.1	-1.4%	32.1*	59.7
Cc1c(F)cccc1NC(=O)CSCC(=O)Nc1ccccc1	1.0	-13.8%	0.0	i	-0.9	-55.3*
CN1C(=O)Cc2cc(S(=O)(=O)NCCc3ccc(Cl)cc3)ccc21	0.6	9.7%	0.6	-4.3%	39.6*!	25.9
O=C(NCCc1nc2ccccc2n1CCOc1ccccc1)C1CCCCC1	-0.5	/	/	/	/	/
COc1ccc(-c2c(C#CC(C)(C)O)c3ccccc3n2C)cc1	0.7	-3.4%	/	i	/	19.4
